Results filed as inconclusive are left out. Where a call stands in place of a potency, no number is given. Activity calls are given as the source filed them. Unless noted, the call rests on the fitted dose curve; in most records, active means well fitted curve in the direction sought with a large enough effect; inconclusive means small, poorly fitted or top-dose-only effect, or another doubt; inactive means no such curve, though single readings can be large; an effect the other way counts as inactive or inconclusive.
What was measured:
[1] = molecular target: Cytochrome P450 3A4 (Homo sapiens) (UniProt P08684); assay: qHTS Assay for Inhibitors and Substrates of Cytochrome P450 3A4 (AID 884); further: nearly all actives have a fitted effect of over 50% in size; further: potency means the concentration at half of the fitted maximal effect
Outline: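 Luminescent readout of luciferin produced by CYP3A4 (20 nM) dealkylation of Luciferin-PPXE, 25 uM (its KM). NADPH-driven reaction ran 60 min at RT after 10 min compound preincubation; data scaled to 57 uM ketoconazole as 100% inhibition.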

[2] = Confirmation and Secondary Assay for Modulators of Hemoglobin Beta Chain Splicing at IVS2 654 locus (AID 910);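 further: HeLa cells stably carrying EGFP split by mutant beta-globin IVS2-654 intron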
Outline: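 HeLa cells stably expressing EGFP interrupted by β-globin IVS2-654 intron, seeded overnight in Opti-MEM/2% FCS, then treated 2 days at 37 °C. Restored splicing read as total peak GFP intensity per well by laser scanning cytometry (488 nm excitation, 500–520 nm emission); 500 nM antisense PNA as control.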

[3] = Confirmation and Secondary Assay for Modulators of Hemoglobin Beta Chain Splicing at IVS2 705 locus (AID 930);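 further: HeLa cells stably expressing the EGFP-705 splicing reporter; GFP fluorescence per well restored by corrected splicing of the IVS2-705 intron in EGFP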
Outline: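 Assay measures total GFP intensity per well in HeLa EGFP-705 cells after 2 days with compound; mis-splicing normally truncates EGFP, so fluorescence indicates corrected splicing.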

[4] = qHTS Assay for Lipid Storage Modulators (AID 1519; calls by dose curve); conditions: Drosophila S3 cells, BODIPY lipid droplet/cell ratio, laser cytometry, cells loaded with oleic acid; for activity change, negative = inhibition: at 57.5 µM (top of the series)
Outline: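 Cells seeded at 5,000 per well were treated with compounds over a concentration series and loaded with oleic acid (400 uM, as added). Lipid droplet fluorescence (488 nm excitation, 500-530 nm channel) was read by laser-scanning cytometry and normalized to 20 uM Triacsin C.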

[5] = molecular target: ATP-dependent 6-phosphofructokinase (Trypanosoma brucei brucei) (UniProt O15648); assay: qHTS Assay to Find Inhibitors of T. brucei phosphofructokinase: hit validation (AID 492961)
Outline: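 Luminescence from ADP-Glo reports ADP generated as T. brucei PFK (1.25 nM) phosphorylates 0.5 mM fructose-6-phosphate using 0.1 mM ATP. Reactions ran 45 min at room temperature, pH 8.0.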

[6] = molecular target: Ubiquitin carboxyl-terminal hydrolase 1 (Homo sapiens) (UniProt O94782); assay: Inhibitors of USP1/UAF1: Pilot qHTS (AID 504865);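 further: rhodamine fluorescence freed from ubiquitin-rhodamine substrate followed over time; top concentration of the series differs between compounds; nearly all actives have a fitted effect of over 35% in size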
Outline: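 In 50mM HEPES pH 7.8 containing 0.5mM EDTA, 1mM TCEP, 0.1 mg/ml BSA and 0.01% Tween-20, 1nM USP1/UAF1 is exposed to compound for 15 min, then Ub-Rho (150nM final) is added and fluorescence is read over time.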

[7] = molecular target: Luciferin 4-monooxygenase (Photinus pyralis) (UniProt P08659); assay: Biochemical firefly luciferase enzyme assay for NPC (AID 624030);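 further: purified P. pyralis luciferase at 10 nM with luciferin and ATP substrate; nearly all actives have a fitted effect of over 70% in size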
Outline: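 Purified P. pyralis luciferase at 10 nM in 50 mM Tris Acetate (final), luminescence read within 5 minutes of enzyme addition to compounds. Activity normalised to PTC124 versus DMSO; concentration-response curves classed by r2, magnitude and activity.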

[8] = S16 Schwann cell PMP22 intronic element firefly luciferase assay (AID 624032); further: nearly all actives have a fitted effect of over 30% in size
Outline: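 Rat S16 Schwann cells stably carrying firefly luciferase driven by a PMP22 intronic element, in 10% FBS, treated 24 h at 37 C. ONE-Glo luminescence normalized to PTC124 control and DMSO (0%); curves classed by r2, magnitude and activity.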

[9] = qHTS profiling for inhibitors of Plasmodium falciparum proliferation (AID 504749); further: nearly all actives have a fitted effect of over 60% in size; conditions: P. falciparum in erythrocytes, SYBR Green DNA, 72 h, at 28.7 µM (top of the series)
Outline: (§1)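 SYBR Green fluorescence (ex 485 nm, em 535 nm) reports parasite DNA after 72 h compound exposure of infected red cells at 0.3% parasitemia, 2.5% hematocrit; signal normalized to 0.29 uM artemisinin and vehicle wells.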

[10] = test system: CP191; assay: as above; conditions: P. falciparum in erythrocytes, SYBR Green DNA, 72 h; series mostly up to 12.8 µM
Outline: as §1

[11] = test system: CP194; assay: as above; conditions: P. falciparum in erythrocytes, SYBR Green DNA, 72 h; series mostly up to 12.8 µM
Outline: as §1

[12] = test system: CP201; assay: as above; conditions: P. falciparum in erythrocytes, SYBR Green DNA, 72 h; series mostly up to 12.8 µM
Outline: as §1

[13] = test system: CP315; assay: as above; conditions: P. falciparum in erythrocytes, SYBR Green DNA, 72 h; series mostly up to 12.8 µM
Outline: as §1

[14] = test system: FAB9; assay: as above; conditions: P. falciparum in erythrocytes, SYBR Green DNA, 72 h; series mostly up to 12.8 µM
Outline: as §1

[15] = test system: JCK; assay: as above; conditions: P. falciparum in erythrocytes, SYBR Green DNA, 72 h; series mostly up to 12.8 µM
Outline: as §1

[16] = test system: P94_40; assay: as above; conditions: P. falciparum in erythrocytes, SYBR Green DNA, 72 h; series mostly up to 12.8 µM
Outline: as §1

[17] = test system: PC15; assay: as above; conditions: P. falciparum in erythrocytes, SYBR Green DNA, 72 h; series mostly up to 12.8 µM
Outline: as §1

[18] = test system: PC49; assay: as above; conditions: P. falciparum in erythrocytes, SYBR Green DNA, 72 h; series mostly up to 12.8 µM
Outline: as §1

[19] = molecular target: DNA dC->dU-editing enzyme APOBEC-3G (Homo sapiens) (UniProt Q9HC16); assay: qHTS for inhibitors of Vif-A3G interactions: Validation (AID 588379)
Outline: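 Yellow fluorescence (Ex 488, Em 500-530) of Vif-coexpressing HeLa A3G-eYFP cells, scanned by Acumen cytometer, reports blocked A3G degradation. Cells plated at 700/well overnight at 37 deg C before compound addition, then a further overnight compound incubation at 37 deg C.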

[20] = molecular target: Cytochrome P450 3A4 (Homo sapiens) (UniProt P08684); assay: qHTS Assay for Activators of Cytochrome P450 3A4 (AID 885); further: nearly all actives have a fitted effect of over 65% in size
Outline: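 CYP3A4 activity: Luciferin-PPXE O-dealkylation, 25uM substrate, 200mM KPO4, RT throughout. Read-out is luciferase luminescence; higher values reflect activation.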

[21] = measured here: cell count channel max response
[22] = measured here: lipid channel max response

Chain of DNA dC->dU-editing enzyme APOBEC-3G (Homo sapiens) (Q9HC16 whole entry, looked up): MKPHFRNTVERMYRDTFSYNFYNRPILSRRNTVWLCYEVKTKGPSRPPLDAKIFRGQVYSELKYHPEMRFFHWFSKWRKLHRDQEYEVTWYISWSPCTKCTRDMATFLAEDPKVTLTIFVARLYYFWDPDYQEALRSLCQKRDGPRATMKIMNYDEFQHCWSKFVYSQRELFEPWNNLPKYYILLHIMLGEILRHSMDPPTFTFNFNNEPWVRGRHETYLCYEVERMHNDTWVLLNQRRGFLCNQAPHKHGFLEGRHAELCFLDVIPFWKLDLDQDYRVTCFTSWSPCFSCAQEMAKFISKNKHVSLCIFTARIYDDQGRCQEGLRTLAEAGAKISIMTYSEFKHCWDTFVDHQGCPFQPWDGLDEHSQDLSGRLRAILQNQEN
Chain of Cytochrome P450 3A4 (Homo sapiens) (P08684 whole entry, looked up): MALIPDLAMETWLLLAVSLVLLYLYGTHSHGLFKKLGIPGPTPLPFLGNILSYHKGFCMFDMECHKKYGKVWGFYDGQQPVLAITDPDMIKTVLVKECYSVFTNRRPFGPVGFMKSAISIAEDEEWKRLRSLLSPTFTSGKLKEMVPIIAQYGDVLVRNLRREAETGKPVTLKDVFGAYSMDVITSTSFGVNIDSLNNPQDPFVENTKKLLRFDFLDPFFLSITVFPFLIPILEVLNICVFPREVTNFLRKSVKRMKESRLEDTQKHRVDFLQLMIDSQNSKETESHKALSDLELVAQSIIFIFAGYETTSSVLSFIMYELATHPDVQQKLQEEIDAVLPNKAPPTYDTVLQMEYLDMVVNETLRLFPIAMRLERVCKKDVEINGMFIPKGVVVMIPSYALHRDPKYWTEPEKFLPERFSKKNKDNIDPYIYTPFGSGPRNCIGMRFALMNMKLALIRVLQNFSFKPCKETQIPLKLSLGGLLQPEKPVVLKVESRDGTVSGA
Chain of Luciferin 4-monooxygenase (Photinus pyralis) (P08659 whole entry, looked up): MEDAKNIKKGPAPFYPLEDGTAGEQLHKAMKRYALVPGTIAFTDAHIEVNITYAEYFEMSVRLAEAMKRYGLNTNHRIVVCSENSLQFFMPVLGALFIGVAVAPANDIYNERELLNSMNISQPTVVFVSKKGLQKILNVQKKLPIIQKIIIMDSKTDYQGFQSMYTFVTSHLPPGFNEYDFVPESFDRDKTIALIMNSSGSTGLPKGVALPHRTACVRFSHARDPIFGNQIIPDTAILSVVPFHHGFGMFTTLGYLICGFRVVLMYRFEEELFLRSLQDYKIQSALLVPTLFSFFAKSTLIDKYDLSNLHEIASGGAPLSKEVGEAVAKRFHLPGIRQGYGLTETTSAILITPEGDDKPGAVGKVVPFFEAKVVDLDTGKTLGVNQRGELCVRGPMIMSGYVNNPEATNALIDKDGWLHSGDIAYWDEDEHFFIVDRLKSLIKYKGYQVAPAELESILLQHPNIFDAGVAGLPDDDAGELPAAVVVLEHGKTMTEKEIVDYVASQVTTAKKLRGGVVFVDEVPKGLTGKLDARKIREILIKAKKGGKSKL
Chain of Ubiquitin carboxyl-terminal hydrolase 1 (Homo sapiens) (O94782 whole entry, looked up): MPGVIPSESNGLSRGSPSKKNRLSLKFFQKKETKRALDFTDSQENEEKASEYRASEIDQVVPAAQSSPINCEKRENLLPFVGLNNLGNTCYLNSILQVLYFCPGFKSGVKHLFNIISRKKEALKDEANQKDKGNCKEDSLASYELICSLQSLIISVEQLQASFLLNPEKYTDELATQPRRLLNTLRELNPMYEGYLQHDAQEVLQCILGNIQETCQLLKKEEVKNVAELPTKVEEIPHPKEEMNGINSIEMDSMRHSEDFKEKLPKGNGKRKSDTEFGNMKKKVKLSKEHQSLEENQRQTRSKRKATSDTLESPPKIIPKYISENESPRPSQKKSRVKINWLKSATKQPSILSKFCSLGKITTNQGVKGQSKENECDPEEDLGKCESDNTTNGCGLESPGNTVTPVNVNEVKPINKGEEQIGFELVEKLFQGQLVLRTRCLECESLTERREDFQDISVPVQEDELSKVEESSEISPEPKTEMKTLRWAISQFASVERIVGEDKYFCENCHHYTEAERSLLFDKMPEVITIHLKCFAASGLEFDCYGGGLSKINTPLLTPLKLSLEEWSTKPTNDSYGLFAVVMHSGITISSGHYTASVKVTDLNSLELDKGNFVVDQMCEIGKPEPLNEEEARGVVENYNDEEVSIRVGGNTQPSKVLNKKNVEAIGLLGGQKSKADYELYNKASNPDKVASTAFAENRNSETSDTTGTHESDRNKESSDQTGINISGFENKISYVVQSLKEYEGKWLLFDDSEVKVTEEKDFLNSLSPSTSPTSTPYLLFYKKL
Chain of ATP-dependent 6-phosphofructokinase (Trypanosoma brucei brucei) (O15648 whole entry, looked up): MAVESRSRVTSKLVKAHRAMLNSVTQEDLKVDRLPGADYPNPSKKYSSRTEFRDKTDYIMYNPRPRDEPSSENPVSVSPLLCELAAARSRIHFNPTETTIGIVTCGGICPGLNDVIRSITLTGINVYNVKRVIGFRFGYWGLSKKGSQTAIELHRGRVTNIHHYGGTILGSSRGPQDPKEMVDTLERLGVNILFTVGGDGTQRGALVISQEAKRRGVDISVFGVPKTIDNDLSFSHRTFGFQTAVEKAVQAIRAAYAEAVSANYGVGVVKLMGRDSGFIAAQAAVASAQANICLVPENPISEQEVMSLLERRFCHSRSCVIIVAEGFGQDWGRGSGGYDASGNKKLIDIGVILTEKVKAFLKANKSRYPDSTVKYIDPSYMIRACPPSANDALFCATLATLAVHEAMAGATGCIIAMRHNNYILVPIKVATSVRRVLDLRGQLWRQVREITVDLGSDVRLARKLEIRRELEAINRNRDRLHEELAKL

Structure (SMILES): CC(=O)N[C@@H]1C(O)OC(CO)C(O)C1O (stereo partly specified)
- Potency [1]: inactive
- Potency [2]: inactive
- Potency [3]: inactive
- activity change, negative = inhibition [4]: 4.62% (inactive)
- max response [4, 21]: 4.28%
- max response [4, 22]: 11.6%
- outcome [5]: inactive
- Potency [6]: inactive
- Potency [7]: inactive
- Potency [8]: inactive
- activity, negative = inhibition ([9]; parasite line A): 3.66% (inactive)
- activity, negative = inhibition ([9]; parasite line B): 14.7% (inactive)
- Potency [10]: inactive
- Potency [11]: inactive
- Potency [12]: inactive
- Potency [13]: inactive
- Potency [14]: inactive
- Potency [15]: inactive
- Potency [16]: inactive
- Potency [17]: inactive
- Potency [18]: inactive

Structure (SMILES): COc1c(Cl)ccc(Cl)c1C(=O)O
- Potency [1]: inactive
- Potency [2]: inactive
- Potency [3]: inactive
- activity change, negative = inhibition [4]: 0.0476% (inactive)
- max response [4, 21]: -8.45%
- max response [4, 22]: -7.42%
- Potency [6]: inactive

Structure (SMILES): Nc1ccn([C@H]2C[C@H](O)[C@@H](CO)O2)c(=O)n1
- Potency [1]: inactive
- activity change, negative = inhibition [4]: 0.617% (inactive)
- max response [4, 21]: 3.42%
- max response [4, 22]: 2.44%
- Potency [6]: inactive
- outcome [19]: inactive

Structure (SMILES): CC1CC[C@@]23CCC4(C)[C@@]5(C)CCC6C(C)(C)C(O)CC[C@@]6(C)C5C=C[C@@]4(OC2=O)C3C1C (stereo partly specified)
- Potency [1]: 5.01 µM (active)
- Potency [20]: inactive
- Potency [2]: inactive
- Potency [3]: inactive
- activity change, negative = inhibition [4]: 1.82% (inactive)
- max response [4, 21]: 9.51%
- max response [4, 22]: 12.3%
- Potency [6]: inactive

Structure (SMILES): CC1(C)SC2C(NC(=O)C(N)c3ccccc3)C(=O)N2C1C(=O)O (stereo unspecified)
- Potency [2]: inactive
- Potency [3]: inactive
- activity change, negative = inhibition [4]: 7.23% (inactive)
- max response [4, 21]: 15.7%
- max response [4, 22]: 29.5%
- Potency [6]: inactive
- Potency [7]: inactive

Structure (SMILES): COc1c(OC)c2occc2c2oc(=O)ccc12
- Potency [1]: 10 µM (active)
- Potency [20]: inactive
- Potency [2]: inactive
- Potency [3]: inactive
- activity change, negative = inhibition [4]: 12.4% (inactive)
- max response [4, 21]: 0.397%
- max response [4, 22]: 12.4%
- Potency [6]: inactive

Structure (SMILES): CC(C)[C@H]1CC[C@@H](C)C[C@H]1O
- Potency [1]: inactive
- activity change, negative = inhibition [4]: -5.33% (inactive)
- max response [4, 21]: -11.9%
- max response [4, 22]: -15.2%
- Potency [6]: inactive
- outcome [19]: inactive

Structure (SMILES): C=CC1=C(C(=O)O)N2C(=O)C(NC(=O)/C(=N\O)c3csc(N)n3)C2SC1 (stereo unspecified)
- Potency [1]: inactive
- Potency [2]: inactive
- Potency [3]: inactive
- activity change, negative = inhibition [4]: 3.88% (inactive)
- max response [4, 21]: 11.5%
- max response [4, 22]: 17.7%
- Potency [6]: inactive
- Potency [7]: inactive

Structure (SMILES): CNc1ccccc1C(=O)N1CCc2c([nH]c3ccccc23)C1=O
- Potency [1]: 1 µM (active)
- Potency [20]: inactive
- Potency [2]: inactive
- Potency [3]: inactive
- activity change, negative = inhibition [4]: 8.02% (inactive)
- max response [4, 21]: 12.5%
- max response [4, 22]: 25.5%
- Potency [6]: inactive

Structure (SMILES): O=c1[nH]c(=O)n([C@@H]2O[C@H](CO)[C@@H](O)[C@H]2O)cc1Br
- Potency [1]: inactive
- activity change, negative = inhibition [4]: -8.5% (inactive)
- max response [4, 21]: -11.6%
- max response [4, 22]: -16.6%
- Potency [6]: inactive
- outcome [19]: inactive

Structure (SMILES): COC1OC2COC(c3ccccc3)OC2C(O)C1O (stereo unspecified)
- Potency [1]: inactive
- activity change, negative = inhibition [4]: 1.99% (inactive)
- max response [4, 21]: 4.47%
- max response [4, 22]: 4.04%
- Potency [6]: inactive
- outcome [19]: inactive

From PubChem BioAssay (NCATS)
